HEK293 tox – cytotoxicity in counter-screen for GLP-1R inverse agonists. HEK293 cAMP-luciferase reporter cells, luminescence, 24 h. Potency, µM (highest dose often 38.3 µM), for inactives: at the highest dose activity change, negative = inhibition, most hits filed as inhibitors. 0.13% of 410,000 active. AID 624418;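 further: loss of luciferase light is scored as toxicity; on the % scale 0 is the no-effect control and ±100 the full control effect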
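A 23 nL compound transfer followed 12 hours of cell culture at 37 deg C; exposure then lasted 24 hr. Luciferase assay detection reagent was dispensed and plates read for luminescence after a 12 min room-temperature wait.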
ClpP mod – qHTS Assay for Activators of ClpP; purified B. subtilis ClpP, FRET peptide cleavage, 20 min; ATP-dependent Clp protease proteolytic subunit (Bacillus subtilis (strain 168)), P80244; Potency, µM (titrated, usually from 57.5 µM), for inactives: top-dose activity change, negative = active; 1.9% of 340,000 active; active means well fitted falling curve with a large enough effect; inconclusive means small, poorly fitted or top-dose-only effect; inactive means no such curve, though single readings can be large or run the other way; further: the source files actives as falling curves though it sought activators and does not explain the sign; nearly all actives have a fitted effect of over 65% in size
Target sequence (P80244 whole entry, looked up): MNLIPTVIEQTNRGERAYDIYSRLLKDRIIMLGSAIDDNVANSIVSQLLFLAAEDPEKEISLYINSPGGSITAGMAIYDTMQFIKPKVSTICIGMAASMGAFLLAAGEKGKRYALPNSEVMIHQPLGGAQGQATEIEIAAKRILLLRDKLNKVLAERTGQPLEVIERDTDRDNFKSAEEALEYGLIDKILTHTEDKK
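FRET quenching reversal measured ClpP activation: 10 microg/mL B. subtilis ClpP at pH 8 with the FRET-FV decapeptide, read at 430 nm after 320 nm excitation. The 20-min minus 0-min signal was scaled between DMSO/no-enzyme wells and ADEP (5.8 microM final).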
GLP-1R inv ag – inverse agonists of human GLP-1 receptor; P43220; HEK293 GLP-1R CRE-luciferase, luminescence, 24 h; GLP-1R form is constitutively active; Potency, µM (series often up to 38.3 µM), without a hit: at the top dose activity change, negative = inhibition, hits mostly inhibitors; 1.6% of 410,000 active; AID 624417; further: on the % scale 0 is the no-effect control and ±100 the full control effect; nearly all actives have a fitted effect of over 55% in size
Target sequence (P43220 whole entry, looked up): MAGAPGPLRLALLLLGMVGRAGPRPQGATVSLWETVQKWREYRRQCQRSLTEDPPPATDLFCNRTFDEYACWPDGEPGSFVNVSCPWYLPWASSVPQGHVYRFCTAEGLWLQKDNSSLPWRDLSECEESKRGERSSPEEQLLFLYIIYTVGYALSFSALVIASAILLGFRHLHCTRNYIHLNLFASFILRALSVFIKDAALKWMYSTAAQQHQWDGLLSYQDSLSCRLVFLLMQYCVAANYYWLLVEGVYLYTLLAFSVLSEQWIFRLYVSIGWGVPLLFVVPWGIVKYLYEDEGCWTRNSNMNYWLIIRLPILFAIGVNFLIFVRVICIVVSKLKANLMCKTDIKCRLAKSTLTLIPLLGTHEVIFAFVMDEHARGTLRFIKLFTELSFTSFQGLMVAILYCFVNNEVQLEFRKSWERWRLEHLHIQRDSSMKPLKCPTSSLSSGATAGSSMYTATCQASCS
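Assay principle: reduced luminescence from a cAMP-responsive reporter in HEK293 cells co-expressing a constitutively active GLP-1R. Conditions: 24 hr compound incubation, 37 deg C, 5% CO2.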
GLP1R ag – agonists of human GLP-1 receptor; P43220; HEK293 GLP-1R CRE-luciferase, luminescence, 4-6 h; cells express a hypersensitive GLP-1R form; Potency, µM (series often up to 45.6 µM), for the others: at the highest dose activation, actives largely listed as activators; 0.007% of 380,000 active; further: % of control where 0% means no effect
The depositor's hits bear a star; ? = inconclusive; / = no result shown; [ ] = dose if it differs, or a comment. In the library only some 3.2% were active in any assay of this set; here they are far more common. Unless noted, the call rests on the fitted dose curve; in most records, active means well fitted curve in the direction sought with a large enough effect; inconclusive means small, poorly fitted or top-dose-only effect, or another doubt; inactive means no such curve, though single readings can be large; an effect the other way counts as inactive or inconclusive. Potency means the concentration at half of the fitted maximal effect.

SMILES | HEK293 tox | ClpP mod | GLP-1R inv ag | GLP1R ag
COCc1nc(-c2ccc(-c3ccc(C)cc3)nc2OC)no1 | 5% | 35µM* | -1% | 14%
Cc1ccc(C2C3=C(CCCC3=O)Nc3nc(SCC(=O)NCc4ccco4)[nH]c(=O)c32)cc1 (stereo not drawn) | -3% | 20µM* | 3% | -2%
CCCCN(C(=O)CSCc1c(C)noc1C)c1c(N)n(CCC)c(=O)[nH]c1=O | 0% | -2% | -6% | 2%
CCC(COC(=O)Nc1cccc(C)c1)NC(=O)OCC(C)C (stereo not drawn) | 13% | 10µM* | 0% | 3%
COc1cccc(-c2nc3nc(C)cc(C)n3c2NCc2ccccc2)c1 | 0% | -3% | -9% | 1%
COc1ccc(-c2c(C)oc3c(CN4CCN(CCO)CC4)c(O)ccc3c2=O)cc1OC | 13% | 22µM* | 4% | -1%
COc1ccccc1CNC(=O)c1ccccc1NS(C)(=O)=O | 5% | 28µM* | 0% | -3%
Cc1cccc2cc(CN(Cc3ccccc3)C(=O)c3cccc(F)c3)c(Cl)nc12 | -6% | -13% | 11µM* | -2%
Cc1ccc(NC(=O)CN2CCc3ccccc3C2)cc1S(=O)(=O)N(C)C | -7% | / | ? | 5%
CN(C)C(=O)CCSC(SCCC(=O)O)c1cccc(/C=C/c2ccc3ccc(Cl)cc3n2)c1 (stereo not drawn) | / | / | / | 29%
FC(F)Oc1ccc(NC(=S)N2CCN(Cc3ccccc3)CC2)cc1 | -1% | 8.9µM* | ? | 1%
Nc1nnc(-c2cn(-c3ccccc3)nc2-c2ccccc2)o1 | 1% | 25µM* | 4% | ?
C=C(C)C1CCC(C)=C1COC(=O)Nc1ccccc1 (stereo not drawn) | 8% | 0% | 8.9µM* | -4%
COc1ccccc1NC(=O)C1CCCN(c2nnc(C)c3c(C)n(-c4ccccc4)nc23)C1 (stereo not drawn) | -13% | ? | 1% | /
COc1ccc2c(c1)CCc1c(C(=O)Nc3c(C)nn(Cc4ccccc4Cl)c3C)noc1-2 | -11% | -7% | 10µM* | /
COc1ccc2[nH]c(C)cc(=O)c2c1 | 6% | 25µM* | 15% | 25%
CC(=O)OC1CCC2(C)C(COc3ccc4ccc(=O)oc4c3)C(C)(O)CCC2C1(C)C (stereo not drawn) | -16% | 13% | 11µM* | -1%
Cc1cc(C)cc(S(=O)(=O)N2CCN(c3nc(-c4cccs4)nc4ccccc34)CC2)c1 | / | 4% | / | /
OCC1(Cc2ccc(Cl)cc2)CCN(Cc2ccc3nsnc3c2)CC1 | 27% | / | ? | 15%
CCCn1c(=S)[nH]c2cc(C(=O)N3CCN(C(=O)OCC)CC3)ccc2c1=O | -5% | 0% | -3% | 13%
COc1nc(-c2ccccc2)cc(-c2ccc(OC)c(OC)c2)n1 | -3% | 22µM* | 0% | 2%
COc1ccc(-c2nc(CSCC(=O)NC3CCCc4ccccc43)c(C)o2)cc1OC (stereo not drawn) | -20% | 28µM* | ? | 1%
CCOC(=O)c1c(N)n(CCOC(=O)c2cccs2)c2nc3ccccc3nc12 | 325% | 7.9µM* | 91% | 17%
COc1ccc(CC2(CO)CCN(Cc3cccnc3)CC2)cc1 | 8%[7.66 µM] | / | -2%[7.66 µM] | 2%
COc1ccc(NC(=O)c2cn(CC(C)C)c(=O)c3cc(OC)c(OC)cc23)cc1Cl | 13% | -5% | 30% | 2%
SMILES | HEK293 tox | ClpP mod | GLP-1R inv ag | GLP1R ag
CCCCCn1c(=O)[nH]c2cc(C(=O)NCCCN3CCCCC3)ccc2c1=O | 14% | 28µM* | ? | -4%
COc1ccc(NC(=O)Cn2c(=O)n(Cc3nc(C)no3)c(=O)c3cc4c(cc32)OCO4)cc1 | 4% | -11% | 0% | /
O=C(N/C=N/OCc1cccc(C(F)(F)F)c1)N1OC[C@@H]2COc3ccc4ccccc4c3[C@@H]21 | 29% | ? | 5.6µM* | -6%
O=C(O)c1ccccc1-c1nc(-c2ccccc2)c(-c2ccccc2)[nH]1 | 3% | / | 4% | 0%
CCCCCCCn1c(=O)c(C(=O)OC)c(N)c2ccccc21 | 3% | / | 11µM* | 17%
CCOc1ccc(-c2nc(-c3ccc(OC)cc3)no2)cc1OCC | -2% | 32µM* | 3% | -5%
CC(=O)N(C)c1ccc(NC(=S)Nc2ccccc2)cc1 | 13% | -2% | -7% | 7%
CCn1c(=O)n(CC)c2cc(N3CCCCC3)c(NC(=O)Nc3ccccc3C(F)(F)F)cc21 | -13% | -22% | ? | /
CC(=O)Nc1ccc(NCc2nnc3n2CCCCC3)cc1 | -3% | -4% | 11% | -5%
CNC(=O)COc1ccccc1C(=O)Nc1ccccc1 | / | -9% | / | /
Cc1ccc(S(=O)(=O)c2c(C)nn(C(C)(C)C)c2OC(=O)C2CCCC2)cc1 | ? | -1% | ? | -14%
c1ccc(-n2ncc3c(NC4CCCCCC4)ncnc32)cc1 | -19% | -12% | 5.6µM* | 11%
COC(=O)CC1(C(=O)OC)Oc2ccc(Br)cc2C(=O)N1c1cccc(Cl)c1Cl (stereo not drawn) | ? | / | ? | 4%
CSC1=NC2(CCN(C(=O)NC3CCCCC3)CC2)N=C1c1ccc(C)c(C)c1 | 3% | 0% | 0% | /
CCc1nc(-c2cc(S(=O)(=O)N3CCN(c4ccccc4OC)CC3)ccc2OC)no1 | 3% | -2% | -6% | /
CC(C)(C)NC(=O)C(=O)NC(=O)c1c(F)cccc1Cl | 8% | / | -5% | 4%
Cc1cc(C)cc(NC(=O)Cn2c(=O)n(-c3ccc(C)c(C)c3)c(=O)c3oc4ccccc4c32)c1 | 2% | ? | -3% | /
CCN(Cc1ccccc1)S(=O)(=O)c1cc(C(=O)NC2CCCCCC2)ccc1OC | -7% | 1% | 2.2µM* | -2%
Cc1cc(Nc2cccc(F)c2)nc(NCc2ccccc2)n1 | -27% | -24% | ? | 5%
CC(C)(C)n1ncc2c(=O)n(CC(=O)NCc3ccccc3)cnc21 | ? | 0% | 4.5µM* | -14%
COc1cc(-c2nc3nc(C)cc(C)n3c2Nc2ccc(Cl)cc2)ccc1O | 11% | -3% | -22% | /
CCOC(=O)c1ccc2[nH]c(C)cc(=O)c2c1 | 1% | 3.5µM* | 19% | 3%
COc1cc2ccccc2cc1C(=O)NC1CCC(C)CC1 (stereo not drawn) | -9% | 3% | 10µM* | ?
Fc1ccc(-[n+]2nc(Nc3ccccc3)sc2-c2c3ccccc3cc3ccccc23)cc1 | ? | -1% | 11µM* | 2%
CCOC(=O)c1cccc(NC(=O)Cn2nc3c(cc2=O)CCCC3)c1 | 4% | -2% | 1% | /
COc1ccccc1C(=O)NCCSCc1c(F)cccc1Cl | 3% | -5% | ? | 14%

High-throughput results as filed in PubChem.
